Screens (PubChem)
This excerpt belongs to a sample that is enriched for hits.
ROC1-CUL1 inh: blocks human RBX1-Cullin-1 di-ubiquitin formation; in vitro K48 di-Ub FRET, acceptor:donor ratio, 45 min; inhibition, % at 10 µM; 140,000 compounds, 0.6% hits; in the data active means inhibition above about 25%
Of the large screens only hits and unclear results are named; the others gave an inactive call.

CC1=NN(c2ccccc2)C(=O)/C1=C\C1=Nc2ccccc2C1	none
O=C(NC(=S)N(Cc1ccccc1)Cc1ccccc1)c1ccc(Cl)cc1Cl	none
COC(=O)CN1C(=O)S/C(=C/c2ccccc2OCc2cccc(F)c2)C1=O	none
COc1cc(/C=C2\C(=O)NN(c3ccccc3)C2=O)ccc1OCCOCCOc1ccccc1C	none
O=C(Nc1cccc(Cl)c1)Nc1ccccc1C(=O)O	none
O=C1NC(=Nc2ccc(F)cc2)S/C1=C\c1ccc(O)c(Br)c1	none
C#CCOc1c(Br)cc(C2CC(=O)Nc3ccc4ccccc4c32)cc1OCC (stereo not given)	none
Cc1ccccc1NC(=O)CSc1ncn(-c2ccccc2)n1	none
COCCN1C(=O)/C(=C/c2ccccc2OCc2cccc(C(=O)O)c2)SC1=Nc1ccccc1	ROC1-CUL1 inh 67.7
COCCOC(=O)C1C(C)=NC(=S)NC1c1ccc(SC)cc1 (stereo not given)	none
COC(=O)c1c(C)sc(-c2c(-c3cccc(OC)c3)[nH]c3c2c(=O)[nH]c(=O)n3C)c1O	none
CC1CCN(C(=O)CN(Cc2ccc(Cl)cc2)S(=O)(=O)c2ccc(Cl)cc2)CC1	none
COC1(O)C(=O)c2ccccc2C(=O)C1(O)OC (stereo not given)	ROC1-CUL1 inh 83
NC(=O)Cn1cc(/C=C2\SC(=Nc3ccccc3)N(C3CCCC3)C2=O)c2ccccc21	none
O=C(O)c1cc(-c2ccc(CC3=NC(=O)N(Cc4ccccc4)C3=O)o2)ccc1Cl	ROC1-CUL1 inh 57.7
C[C@H](CCC(=O)O)[C@H]1CCC2C3CC[C@@H]4C[C@H](OC=O)CC[C@]4(C)C3CC[C@@]21C (stereo not given in full)	none
CCOc1ccc(C2CC(C3C(=O)NC(=O)N(C4CCCCC4)C3=O)=Nc3ccccc3S2)cc1 (stereo not given)	none
Cc1c(C(c2ccccc2O)c2c(C)n(C)c3ccccc23)c2ccccc2n1C	none
O=C(NCCOc1ccccc1)c1ccc(C(=O)c2ccccc2)cc1	none
CCOc1ccccc1/C=C1\C(=O)NN(c2ccc(C)c(C)c2)C1=O	ROC1-CUL1 inh 47
O=C1C=C(N2CCOCC2)c2ccccc2C1=O	ROC1-CUL1 inh 76
CCNS(=O)(=O)Cc1ccc(Br)cc1	none
COc1ccc2c(c1)-c1nc(-n3ncc(C(=O)N4CCN(CCO)CC4)c3C3CC3)ncc1CC2	none
Cc1ccc(O)c(/C=N/NC(=O)C(Cc2cccs2)=NC(=O)c2ccccc2Cl)c1	none
Cc1cccc(-c2cnc(-c3ccncc3)nc2C2CCN(C(=O)c3cc(CC(C)C)on3)CC2)c1	none
O=C(O)c1ccc(/C=C2\SC(=S)N(NC(=O)c3ccccc3)C2=O)cc1	none
COc1ccc(NC(=O)C(Cc2ccccc2OC)=NC(=O)c2ccccc2)cc1	none
CC(C)(C)c1ccc(C(=O)Nc2ccccc2S)cc1	none
COc1cccc(OC)c1OCC(O)CN1CCN(Cc2ccc3c(c2)OCO3)CC1 (stereo not given)	none
CCOc1ccccc1CNc1ccc(N2CCOCC2)cc1	none
Cc1cc(C)n(CCc2nnc(NC(=O)NC3CCSC3)s2)n1 (stereo not given)	none
O=C1Oc2cccnc2C(=O)C1C(c1ccc(Cl)cc1)C1C(=O)Oc2cccnc2C1=O (stereo not given)	ROC1-CUL1 inh 38.1
CC1=NN(c2cc(Cl)cc(Cl)c2)C(=O)/C1=C\c1ccc(N2CCOCC2)cc1	none
COc1cc(/C=C2/C(=O)N(c3ccc(Cl)c(Cl)c3)N=C2C)cc(OC)c1OC	none
CCOc1cc(/C=C2\C(=O)NN(c3ccccc3)C2=O)cc(Cl)c1OCCOc1ccc(OC)cc1	none
CC(C)Oc1cccc(-c2cc(C(=O)NC(=S)Nc3cccc(O)c3)c3ccccc3n2)c1	none
C(=Cc1ccccc1)C=NNC1=NCCS1	none
N#CC1=C(C(F)(F)F)CC(c2ccco2)=NC1=S	ROC1-CUL1 inh 91
C=CCn1c(SCC(=O)Nc2ccc(C)cc2)nc2sc(C)c(C)c2c1=O	none
COc1cccc(/C=C2\C(=O)N(c3ccccc3)N=C2C)c1OC	none
CCC(NC(=O)c1c(-c2c(F)cccc2Cl)noc1C)c1ccc(C)cc1 (stereo not given)	none
CCOc1cc(/C=C2\C(=O)NN(c3ccc(Cl)cc3)C2=O)c(Br)c(Br)c1O	ROC1-CUL1 inh 73
CCCCN(C)c1ccc(C(=O)N2CCCN(c3ncccn3)CC2)cn1	none
c1ccc(C[n+]2cccc3c2CCCC3)nc1	ROC1-CUL1 inh 44.9
Oc1ccc(NCc2cc(Cl)ccc2OCc2ccccc2F)cc1	ROC1-CUL1 inh 30
S=c1[nH]nc(-c2ccco2)n1-c1ccccc1	none
O=C(Nc1ccc(-c2nc3cc(NC(=O)c4ccc(Cl)cc4)ccc3o2)cc1)c1ccc(Cl)cc1	none
COc1cccc(/C=C2\C(=O)Nc3ccc(Br)cc32)c1	none
Cc1ccc(N2NC(=O)/C(=C/c3ccccc3OCc3ccccc3)C2=O)cc1	none
O=C(O)c1ccc(-c2ccc(CC3=NC(=O)N(Cc4ccccc4F)C3=O)o2)cc1Cl	none
CC(C)CN1C(=O)C(Cc2ccc(-c3cccc(C(=O)O)c3)o2)=NC1=S	ROC1-CUL1 inh 28.2
Cc1[nH]n(-c2ccccc2)c(=O)c1C(C[N+](=O)[O-])c1ccc(Cl)cc1 (stereo not given)	none
NC(=O)c1ccccc1OCCOc1ccccc1	none
CCOc1ccc(C(=O)C2C(=O)C(=O)N(CCN(CC)CC)C2c2ccc(C)o2)cc1 (stereo not given)	none
Cc1ccc(-c2n[nH]c(=S)n2/N=C/C=C/c2ccco2)cc1	none
O=C1c2ccccc2COC12OCc1ccccc12 (stereo not given)	none
Cc1ccc(N=C2S/C(=C/c3ccccc3OCC(=O)N3CCOCC3)C(=O)N2Cc2ccccc2)cc1	none
O=C1C=Cc2ccc(N3CCOCC3)c3cccc1c23	none
